Only a selection was taken, and hits are over-represented in it overall.
Shiga inhibitor = A qHTS for Small Molecule Inhibitors of Shiga Toxin; Vero cells, Shiga toxin protein synthesis inhibition reporter; inhibition, % at 38.7 µM; 290,000 tested, 9.2% active; AID 2315, 2010; in the data active = inhibition mostly above about 28%, no sharp cut-off; inactive = mostly below about 43%; note: 0% is about no effect
CHX counter = Cycloheximide Counterscreen for Small Molecule Inhibitors of Shiga Toxin; cell reporter, cycloheximide protein synthesis inhibition counterscreen; max response, %; 300,000 tested, 12% active; in the data active = max response mostly above about 13%, no sharp cut-off; inactive = mostly below about 14%; note: read at 38.3 µM for the half of the compounds with a filed dose; 0% is about no effect
LASV entry inh = qHTS for Inhibitors of binding or entry into cells for Lassa Virus | 300,000 tested, 1.2% active | Potency, µM (top dose mostly 37.9 µM), inactives show at the top dose activity change, negative = inhibition, hits mostly inhibitors | Lassa virus pseudotype entry inhibition, cell reporter | AID 540256, 2011; calls by dose curve; tested in HEK293 cells; note: potency is the fitted concentration of half-maximal effect; % is set by controls: 0 for no effect and ±100 for the full control effect; nearly all actives have a fitted effect of over 50% in size
Vaccinia Venus = qHTS for Stage-Specific Inhibitors of Vaccinia Orthopoxvirus: Venus Reporter Primary qHTS; Vaccinia virus Venus reporter expression, fluorescence; Potency, µM (titrated, usually from 36.5 µM), for the others: top-dose activity change, negative = inhibition, usual class: inhibitors; 330,000 tested, 0.46% active; calls by dose curve; tested in A549 cells; note: potency is the fitted concentration of half-maximal effect; % is set by controls: 0 for no effect and ±100 for the full control effect; nearly all actives have a fitted effect of over 30% in size
VACV mCherry inh = qHTS for Stage-Specific Inhibitors of Vaccinia Orthopoxvirus: mCherry Reporter Primary qHTS | Vaccinia virus mCherry reporter infection, fluorescence | Potency, µM (top dose mostly 36.5 µM), for the others: top-dose activity change, negative = inhibition, actives largely listed as inhibitors | 310,000 tested, 0.63% active | AID 720579, 2013; calls by dose curve; tested in A549 cells; note: potency is the fitted concentration of half-maximal effect; % is set by controls: 0 for no effect and ±100 for the full control effect; nearly all actives have a fitted effect of over 35% in size
Marburg entry inh = qHTS for inhibitors of binding or entry into cells for Marburg Virus | 300,000 tested, 1.8% active | AID 540276, 2011 | Potency, µM (series often up to 37.8 µM), inactives show at the highest dose activity change, negative = inhibition, actives largely listed as inhibitors | Marburg virus pseudotyped entry inhibition, cell reporter; calls by dose curve; tested in HEK293 cells; note: potency is the fitted concentration of half-maximal effect; % is set by controls: 0 for no effect and ±100 for the full control effect
An asterisk follows results filed as active; i = inactive; ? = inconclusive; . = not tested or not shown; [ ] = remark or other dose.

SMILES	Shiga inhibitor	CHX counter	LASV entry inh	Vaccinia Venus	VACV mCherry inh	Marburg entry inh
CCC1CN(CCNC(=O)c2cc(C(C)C)nn2C)Cc2cc(OC)ccc2O1 (stereo not given)	.	.	.	-18.9%	-19.0%	.
NC(=S)NN=Cc1ccc(-c2ccc(S(=O)(=O)Nc3ncccn3)cc2)o1	.	.	4.4%	-7.7%	i	-1.8%
C/C(CC(=O)Nc1ccc(C)c(Cl)c1)=N\NC(=O)c1ccccn1	77.0*	50.8*	10.6%[46.1 µM]	-8.2%	-7.1%	-26.2%[46.1 µM]
NC(=O)c1ccc(NC(=O)c2ccc(CN3CCOCC3)cc2)cc1	-10.7	-1.6	8.3%	.	.	1.8%
CC(=O)c1cc(-c2ccc(F)cc2)n(CCC(=O)Nc2cc(C)[nH]n2)c1C	10.9	-5.0	-25.2%	-16.6%	i	-0.4%
COc1ccccc1C(=O)NCCC(=O)N1CC(C)OC(C)C1 (stereo not given)	.	.	-2.8%	6.6%	-7.9%	0.9%[46.1 µM]
CCSc1nsc(NC(=O)Nc2ccccc2F)n1	29.9*	32.6*	?	-28.9%	-19.7%	?
Cc1cc(C(F)(F)F)c(C#N)c(N2CCOCC2)n1	-17.7	8.5	1.8%	-5.2%	-11.7%	?
COc1ccc(C(C[N+](=O)[O-])C2(c3ccc(OC)c(OC)c3)C(=O)c3ccccc3C2=O)cc1 (stereo not given)	-9.9	-3.0	15.8µM*	?	11.2µM*	11.2µM*
CN(C)CCN(C(=O)c1cccs1)c1nc2cc3c(cc2s1)OCCO3	82.0	51.3*	3.2%	5.1%	-12.9%	-6.6%
COc1cc(N2CCCC2)ccc1[N+](=O)[O-]	41.8	10.7	-2.5%	-6.4%	-11.0%	?
C=CCc1ccc(OCC(O)COCC)c(OC)c1 (stereo not given)	127.5*	35.6*	12.2%	-13.1%	.	-13.8%
CCC(CC)NC(=O)c1cccc(Oc2ccccc2)c1	30.9*	18.9	-1.5%	-16.7%	-25.2%	-19.6%[46.1 µM]
COc1ccc(Nc2nnc(SCC(=O)/C=C3/N(C)c4ccccc4C3(C)C)s2)cc1	7.6	-3.0	14.1µM*	-8.9%	-2.2%	?
COc1cc2cc(C#N)c(SCC(=O)OC(C)C)nc2cc1OC	.	.	.	-14.5%	-9.2%	.
Cc1ccc(C(=O)/C=C/c2ccc(-c3ccc(C)cc3)o2)cc1	13.2	14.8	-25.8%	-2.3%	-6.8%	0.7%
CN1CCN(CCCC(=O)c2ccc(C3CCCC3)cc2)CC1	53.5*	28.9*	?	-20.8%	-20.8%	?
CN(C)c1cccc(C(=O)Nc2nnc(Cc3ccccc3)s2)c1	96.1*	26.1*	?	-3.6%	i	?
COc1cc2c(cc1NC(=O)C(C)N1CCN(S(=O)(=O)c3ccccc3[N+](=O)[O-])CC1)oc1ccccc12 (stereo not given)	55.4*	27.2*	-6.9%	.	.	?
COc1cccc(C=Nc2ccc(N3CCOCC3)cc2)c1O	-4.2	-4.4	.	.	.	.
Cc1ccc(C(=O)Nc2cccc(-c3cnc4ccccc4n3)c2)cc1	-2.8	12.0	-13.2%	0.1%	?	-6.4%
CCCN1CNc2c(c(=O)[nH]c(=S)n2CCc2c(C)cccc2C)C1	.	.	.	-5.7%	-13.4%	.
Fc1cc(F)cc(NC(=S)N2CCC(c3ccccc3)C2)c1 (stereo not given)	137.8*	40.8*	.	0.0%[7.34 µM]	0.4%[7.34 µM]	.
COCCN1C(=O)CC[C@@]23C1=NC(C(=O)OC)=C(C(=O)OC)[C@@H]2N(Cc1ccccc1)c1ccccc13	.	.	.	.	.	-8.8%[14.2 µM]
Cc1csc(=O)n1CC(=O)OCc1cccc2ccccc12	78.6*	44.6*	27.5%	.	.	13.7%
SMILES	Shiga inhibitor	CHX counter	LASV entry inh	Vaccinia Venus	VACV mCherry inh	Marburg entry inh
CN(Cc1ccccc1)C(=O)N[C@@H](Cc1ccccc1)C(=O)O	-5.7	-2.0	12.3%	-14.5%	.	8.4%
c1ccc(C2CSc3ccccc3N2)cc1 (stereo not given)	102.4*	63.8*	.	-15.7%	-12.3%	.
Cc1cc(NC(=O)CSc2nncn2N)no1	-8.4	-5.7	19.8%	9.7%	i	-18.6%[46.1 µM]
O=C(C1CCCCC1)N1CCN(S(=O)(=O)c2ccc(Br)cc2)CC1	22.5	-2.6	17.8µM*	-24.3%	.	?
Cc1nn(-c2ccccc2)c(C)c1/C=N/NC(=O)c1cc(-c2ccc(Cl)s2)[nH]n1	2.7	-4.2	10.3µM*	.	.	9.2µM*
Cc1ccccc1CNC(=O)C(=O)NCCC1CCCCN1S(=O)(=O)c1cccs1 (stereo not given)	.	.	?	?	-22.2%	10µM*
CSc1ccc(-c2sc(Nc3ccccc3)n[n+]2-c2ccccc2)cc1	53.2*	35.5*	.	?	-13.8%	.
ClC(Cl)(Cl)c1nc2ccccc2n2nncc12	-5.6	-2.5	?	?	?	4.47µM*
O=C(N/N=C/c1cccc(O)c1)c1ccc2c(c1)OCCO2	9.3	9.1	.	.	.	.
CC(C)(C)c1ccc(-c2noc(-c3ccno3)n2)cc1	82.2*	51.5*	?	-17.1%	-10.3%	?
Oc1ccc(/C=N/N2CCOCC2)c(O)c1O	-5.2	12.8	0.1%	-3.3%	-9.2%	1.3%[46.1 µM]
O=C(C1CCN(S(=O)(=O)c2ccc(Cl)cc2)CC1)N1CCCC1	4.3	-4.0	12.2%	-12.4%	i	2.0%[46.1 µM]
C[C@@H](c1ccccc1)N1C[C@@H](COCc2ccccc2)Oc2cc(N3CCC[C@H]3CO)ccc2S1(=O)=O	.	.	.	0.7%	8.3%	.
CCCC(=O)Nc1cccc(-c2cn3cccnc3n2)c1	36.9	22.9*	?	-11.5%	-28.3%	?
N#Cc1cc2c(=O)n3ccccc3nc2n(-c2nnc(SCc3ccc(F)cc3)s2)c1=O	.	.	?	3.7%	-1.0%	?
COc1ccccc1N(C)S(=O)(=O)c1ccc(C(=O)N(C)Cc2ccc(OC(F)F)cc2)cc1	.	.	?	?	-13.9%	11.2µM*
O=C(c1ccc(OCC2CCCO2)cc1)N1CCc2ccccc2C1 (stereo not given)	56.3*	29.8*	-5.3%	-5.6%	i	23.5%[46.1 µM]
O=C1N/C(=C/c2ccc(N3CCOCC3)o2)C(=O)N1c1cccc(Cl)c1	22.6	22.1*	-29.9%	.	.	?
CN1CCN(C2=Nc3ccccc3Oc3ccc(Cl)cc32)CC1	-11.5	-3.6	-26.6%	-12.8%	?	11.6µM*
CC(=O)c1ccc(NC(=O)C2(c3ccccc3)CC2(Cl)Cl)cc1 (stereo not given)	88.0*	40.1*	-19.5%	-1.3%	i	?
CCOC(=O)c1oc2c(c1C)/C(=N/O)CCC2	65.5*	41.2*	?	-7.9%	-16.7%	24.5%
COC(=O)c1ccc(OC(=O)N2CCOCC2)cc1	.	-1.7	.	.	.	.
Cc1ccc(CCNC(=O)C(C)n2nc(C)c3c(C)n(-c4ccc(C)cc4)nc3c2=O)cc1 (stereo not given)	.	.	?	-27.8%	?	.
Cn1cccc1CC(=O)N/N=C/c1ccco1	-3.8	-1.3	-0.2%	-6.2%	i	2.6%[46.1 µM]

Screening results: PubChem BioAssay, National Center for Advancing Translational Sciences (NCATS)
